The record followed here is the supplement of paper PMC3616981.

Compound in assay [1]: CC(C)c1cccc(C(C)C)c1N1C(=O)c2ccc(O)cc2C1=O
Put plainly: BioMAP readout fold decrease vs vehicle (vehicle/treated); higher = stronger decrease of the readout vs vehicle (values <1 mean increase). On the procedure: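 BioSeek BioMAP human primary cell (co-)culture systems (3C, 4H, LPS, SAg, BE3C, CASM3C, hDFCGF, KF3CT) treated with 5HPP-33 at 1.48, 4.44, 13.3 and 40 µM. Read-outs are protein levels by ELISA, proliferation and SRB total protein. Duplicate rows per assay are averaged as replicates. Tested in ToxCast Phase II for this study; exposure time not stated.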

Compound in assay [2]: CC(C)c1cccc(C(C)C)c1N1C(=O)c2ccc(O)cc2C1=O
Put plainly: reporter fold induction vs vehicle; higher = higher reporter activity. The gist of the method:
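Reporter activity is expressed as fold induction over vehicle. The multiplexed cellular biosensor system combined 48 cis response-element constructs and 25 trans nuclear-receptor transcription factor constructs with homogeneous detection. Chemicals from ToxCast Phase II were tested at 8 concentrations spanning 0.091–200 µM, and replicates were averaged where present.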

± gives the standard deviation of the averaged measurements.
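Wherever BioMAP readout fold decrease vs vehicle (vehicle/treated) is given: Co-cultures of keratinocytes, bronchial epithelial and smooth muscle cells, fibroblasts, HUVECs and PBMCs under stimuli like LPS, TNF-α, IFN-γ, IL-1β, TGF-β or EGF, SRB reflecting cytotoxicity.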

As for 3C_MCP1, the “BioMAP readout fold decrease” value in assay [1] (1.48 µM) was 1.04 ± 0.015; in assay [1] (4.44 µM), 0.986 ± 0.0064; in assay [1] (13.3 µM), 0.8619 ± 0.0073; in assay [1] (40 µM) it was 0.919 ± 0.018.

Consider HNF6_CIS, for which the reporter fold induction came out at 0.992 in assay [2] (0.091 µM); 0.941 in assay [2] (0.274 µM); 0.978 in assay [2] (0.823 µM); 0.981 in assay [2] (2.469 µM); 0.982 in assay [2] (7.407 µM); 0.952 in assay [2] (22.22 µM). Further, the reporter fold induction in assay [2] (66.67 µM) came to 0.932; in assay [2] (200 µM), 0.692.

hDFCGF_TIMP1: the “BioMAP readout fold decrease” value in assay [1] (1.48 µM) worked out at 0.847 ± 0.061; in assay [1] (4.44 µM), 0.78536 ± 0.00052; in assay [1] (13.3 µM), 0.608 ± 0.042; in assay [1] (40 µM), 0.715 ± 0.069.

Regarding hDFCGF_EGFR, the “BioMAP readout fold decrease” value in assay [1] (1.48 µM) came out at 1.0619 ± 0.00028; in assay [1] (4.44 µM), 1.02 ± 0.028; in assay [1] (13.3 µM) it was 1.19 ± 0.025; in assay [1] (40 µM), 1.291 ± 0.0087.

For KF3CT_SRB, the “BioMAP readout fold decrease” value in assay [1] (1.48 µM) turned out to be 1.012 ± 0.0046; in assay [1] (4.44 µM), 1.011 ± 0.0045; in assay [1] (13.3 µM) it was 1.0454 ± 0.00028; in assay [1] (40 µM) it was 1.53 ± 0.21.

In the case of FXR_TRANS, the reporter fold induction stood at 1.17 in assay [2] (0.091 µM); 1.15 in assay [2] (0.274 µM); 1.19 in assay [2] (0.823 µM); 1.17 in assay [2] (2.469 µM); 1.09 in assay [2] (7.407 µM); 1.46 in assay [2] (22.22 µM). For the same target, the results for the reporter fold induction in assay [2] (66.67 µM) and in assay [2] (200 µM) were 1.82 and 1.92, respectively.

3C_ICAM1: the “BioMAP readout fold decrease” value in assay [1] (1.48 µM) came to 1.05 ± 0.025; in assay [1] (4.44 µM) it was 1.05 ± 0.019; in assay [1] (13.3 µM), 1.02 ± 0.013; in assay [1] (40 µM), 1.08 ± 0.087.

As for SAg_IL8, the “BioMAP readout fold decrease” value amounted to 1.12 ± 0.039 in assay [1] (1.48 µM), 1.19 ± 0.029 in assay [1] (4.44 µM), 0.963 ± 0.026 in assay [1] (13.3 µM) and 1.36 ± 0.052 in assay [1] (40 µM).

As to 4H_uPAR, the “BioMAP readout fold decrease” value was determined as 1.2 ± 0.045 in assay [1] (1.48 µM), 1.3 ± 0.038 in assay [1] (4.44 µM), 1.361 ± 0.0024 in assay [1] (13.3 µM) and 2.33 ± 0.26 in assay [1] (40 µM).

On to M_61_CIS, for which the reporter fold induction turned out to be 0.997 in assay [2] (0.091 µM); 0.997 in assay [2] (0.274 µM); 1.01 in assay [2] (0.823 µM); 0.995 in assay [2] (2.469 µM); 1.02 in assay [2] (7.407 µM); 1.02 in assay [2] (22.22 µM). Also, the reporter fold induction in assay [2] (66.67 µM) was determined as 0.98; in assay [2] (200 µM), 1.09.

On to CASM3C_IL6, for which the “BioMAP readout fold decrease” value in assay [1] (1.48 µM) stood at 0.923 ± 0.002; in assay [1] (4.44 µM), 0.9348 ± 0.0071; in assay [1] (13.3 µM), 0.8611 ± 0.001; in assay [1] (40 µM) it was 0.752 ± 0.0092.

Regarding CASM3C_LDLR, the “BioMAP readout fold decrease” value in assay [1] (1.48 µM) came to 1.1 ± 0.017; in assay [1] (4.44 µM), 1.188 ± 0.002; in assay [1] (13.3 µM) it was 0.969 ± 0.038; in assay [1] (40 µM), 2.21 ± 0.034.

As for hDFCGF_VCAM1, the “BioMAP readout fold decrease” value was 1.18 ± 0.2 in assay [1] (1.48 µM), 1.32 ± 0.063 in assay [1] (4.44 µM), 2.03 ± 0.15 in assay [1] (13.3 µM) and 4.4 ± 0.3 in assay [1] (40 µM).

CASM3C_HLADR: the “BioMAP readout fold decrease” value in assay [1] (1.48 µM) is 0.895 ± 0.021; in assay [1] (4.44 µM), 0.797 ± 0.061; in assay [1] (13.3 µM), 1.41 ± 0.07; in assay [1] (40 µM) it was 2.61 ± 0.45.

As for SAg_PBMCCytotoxicity, the “BioMAP readout fold decrease” value turned out to be 0.998 ± 0.065 in assay [1] (1.48 µM), 1.01 ± 0.078 in assay [1] (4.44 µM), 0.879 ± 0.028 in assay [1] (13.3 µM) and 0.894 ± 0.028 in assay [1] (40 µM).

In the case of KF3CT_uPA, the “BioMAP readout fold decrease” value in assay [1] (1.48 µM) worked out at 1.016 ± 0.0099; in assay [1] (4.44 µM), 1.015 ± 0.01; in assay [1] (13.3 µM), 0.969 ± 0.012; in assay [1] (40 µM), 2.15 ± 0.47.

Consider 4H_SRB, for which the “BioMAP readout fold decrease” value in assay [1] (1.48 µM) came to 1.05 ± 0.014; in assay [1] (4.44 µM), 1.12 ± 0.016; in assay [1] (13.3 µM), 1.25 ± 0.031; in assay [1] (40 µM), 1.44 ± 0.041.

For 3C_MIG, the “BioMAP readout fold decrease” value in assay [1] (1.48 µM) was 1.004 ± 0.0083; in assay [1] (4.44 µM) it was 1.01 ± 0.0047; in assay [1] (13.3 µM) it was 1 ± 0.012; in assay [1] (40 µM), 1.09 ± 0.016.

CASM3C_SRB: the “BioMAP readout fold decrease” value in assay [1] (1.48 µM) worked out at 1.022 ± 0.0094; in assay [1] (4.44 µM), 1.1 ± 0.012; in assay [1] (13.3 µM), 1.07 ± 0.023; in assay [1] (40 µM), 1.41 ± 0.047.

3C_hLADR: the “BioMAP readout fold decrease” value is 1.04 ± 0.038 in assay [1] (1.48 µM), 1.55 ± 0.048 in assay [1] (4.44 µM), 4.27 ± 0.47 in assay [1] (13.3 µM) and 7.36 ± 0.11 in assay [1] (40 µM).

BE3C_MIG: the “BioMAP readout fold decrease” value in assay [1] (1.48 µM) was 0.992 ± 0.016; in assay [1] (4.44 µM), 1 ± 0.021; in assay [1] (13.3 µM), 1.036 ± 0.0018; in assay [1] (40 µM), 1.36 ± 0.19.

Take SAg_MIG: the “BioMAP readout fold decrease” value in assay [1] (1.48 µM) is 1.05 ± 0.017; in assay [1] (4.44 µM), 1.04 ± 0.012; in assay [1] (13.3 µM), 1.07 ± 0.034; in assay [1] (40 µM), 7.73 ± 1.1.
